HttQ103 aggreg – qHTS Multiplex Assay to Identify Dual Action Probes in a Cell Model of Huntington: Aggregate Formation (GFP) | PC12 HttQ103-GFP aggregates, Acumen cytometry, 40 h | Potency, µM (series often up to 46.1 µM), without a hit: at the top dose activity change, negative = inhibition, usual class: inhibitors | actives 1.1% (n = 220,000); further: potency means the concentration at half of the fitted maximal effect; on the % scale 0 is the no-effect control and ±100 the full control effect; nearly all actives have a fitted effect of over 60% in size
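Inducible Q103 Huntingtin exon 1–GFP PC12 line, 1500 cells/well in phenol red free DMEM with 5% equine and 5% calf serum. Tebufenozide 100 nM induced expression; compounds titrated; aggregates quantified by cytometry.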
ALDH1A1 block – qHTS Assay for Inhibitors of Aldehyde Dehydrogenase 1 (ALDH1A1). Aldehyde dehydrogenase 1A1 (Homo sapiens), P00352. Potency, µM (highest dose often 75.3 µM), inactives show at the top dose activity, negative = inhibition, hits mostly inhibitors. Purified ALDH1A1, NADH fluorescence, propionaldehyde substrate. actives 7.3% (n = 220,000); active means well fitted inhibition curve with a large enough effect, not every such curve was filed as active; inconclusive means small, poorly fitted or top-dose-only effect, or another doubt; inactive means no such curve, though single readings can be large or run the other way;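 further: potency means the concentration at half of the fitted maximal effect; plate controls were no enzyme wells and a reference inhibitor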
Target sequence (P00352 whole entry, looked up): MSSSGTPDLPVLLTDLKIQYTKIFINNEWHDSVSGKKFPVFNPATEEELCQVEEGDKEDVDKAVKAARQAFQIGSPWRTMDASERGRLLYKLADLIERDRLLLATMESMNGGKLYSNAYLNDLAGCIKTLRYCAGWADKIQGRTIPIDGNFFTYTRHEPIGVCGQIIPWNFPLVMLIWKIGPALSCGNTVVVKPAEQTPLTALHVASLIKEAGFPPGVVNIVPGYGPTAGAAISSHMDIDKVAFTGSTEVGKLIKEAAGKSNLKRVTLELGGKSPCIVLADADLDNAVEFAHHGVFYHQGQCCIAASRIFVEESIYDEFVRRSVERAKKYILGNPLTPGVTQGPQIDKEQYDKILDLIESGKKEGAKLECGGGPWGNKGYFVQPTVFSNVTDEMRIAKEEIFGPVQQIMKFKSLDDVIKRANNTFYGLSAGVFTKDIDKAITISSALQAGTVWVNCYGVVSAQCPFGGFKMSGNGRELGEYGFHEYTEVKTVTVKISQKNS
RGS12 GoLoco inh – qHTS Assay for Inhibitors of RGS12 GoLoco Motif Activity (Red Fluorophore); AID 880, 2007; actives 0.44% (n = 230,000); Potency, µM (top dose mostly 61.6 µM), for the others: at the top dose activity, negative = inhibition, actives largely listed as inhibitors; Gai1:RGS12 GoLoco peptide FP, rhodamine, 10 min; Guanine nucleotide-binding protein G(i) subunit alpha-1 (Homo sapiens), P63096; active means well fitted inhibition curve with a large enough effect, not every such curve was filed as active; inactive means no such curve, though single readings can be large or run the other way; further: potency means the concentration at half of the fitted maximal effect; on the % scale 0 is the no-effect control and ±100 the full control effect; nearly all actives have a fitted effect of over 30% in size
HTT ATP protect – qHTS Multiplex Assay to Identify Dual Action Probes in a Cell Model of Huntington: Cytoprotection (ATP) | PC12 HTT-Q103 induced, cytoprotection, ATP luminescence, 40 h | Potency, µM (top dose mostly 56.4 µM), for the others: cytoprotection (ATP increase), actives largely listed as activators | actives 0.14% (n = 230,000) | AID 1471, 2008; further: potency means the concentration at half of the fitted maximal effect; % of control where 0% means no effect; nearly all actives have a fitted effect of over 45% in size
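Quantitative HTS on tebufenozide-induced (100 nM) PC12 cells expressing HTTQ103 exon 1–GFP; compounds tested as a concentration series; survival measured via cellular ATP.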
PNC inhibitor – High Content Assay for Compounds that inhibit the Assembly of the Perinucleolar Compartment. PC3M PTB-GFP, PNC prevalence imaging, 16 h; stronger effect = lower value. activity change (PNC), negative = inhibition, % at 10 µM. actives 3.1% (n = 140,000). AID 2417, 2010;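 active means readout at or below -70, meaning at least 70% loss of cells showing the perinucleolar compartment, a nuclear body marking cancer cells; inconclusive means readout between -30 and a set limit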;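 further: plate controls were DMSO wells for no effect and camptothecin positive control wells for full effect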
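Read-out is percentage of cells bearing a perinucleolar compartment, from automated 20x imaging of fixed, Hoechst-stained PC3M PTB-GFP cells. Cells were seeded 4 h, then exposed 16 h to compound (23 nl of library stock) in duplicate plates.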
HPGD block – qHTS Assay for Inhibitors of HPGD (15-Hydroxyprostaglandin Dehydrogenase). 15-hydroxyprostaglandin dehydrogenase [NAD(+)] (Homo sapiens), P15428. purified HPGD, NADH fluorescence kinetic, PGE2 substrate. Potency, µM, without a hit: at the highest dose activity change, negative = inhibition, actives largely listed as inhibitors. actives 4.3% (n = 150,000). AID 894, 2007; active means well fitted inhibition curve with a large enough effect, not every such curve was filed as active; inconclusive means small, poorly fitted or top-dose-only effect, or another doubt; inactive means no such curve, though single readings can be large or run the other way; further: potency means the concentration at half of the fitted maximal effect; on the % scale 0 is the no-effect control and ±100 the full control effect
Target sequence (P15428 whole entry, looked up): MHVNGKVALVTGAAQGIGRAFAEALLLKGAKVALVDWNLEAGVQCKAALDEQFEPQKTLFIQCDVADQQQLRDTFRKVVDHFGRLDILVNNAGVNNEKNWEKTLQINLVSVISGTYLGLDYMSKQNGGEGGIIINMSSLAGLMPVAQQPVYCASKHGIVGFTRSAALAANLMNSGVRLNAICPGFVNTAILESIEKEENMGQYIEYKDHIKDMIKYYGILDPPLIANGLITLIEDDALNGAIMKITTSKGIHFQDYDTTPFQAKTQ
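20 nM HPGD preincubated 15 min at room temperature with compound in 50 mM Tris-HCl pH 8, 0.01% Tween 20. Started with 1 mM NAD+ and 30 uM prostaglandin E2; NADH fluorescence (360/450 nm) read 5 times over 30-s intervals, last minus first.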
Active calls of the source: *; ? = inconclusive; · = no result shown; [ ] = remark or other dose. In the library only some 11% were active in any assay of this set; here they are far more common. Unless noted, the call rests on the fitted dose curve; in most records, active means well fitted curve in the direction sought with a large enough effect; inconclusive means small, poorly fitted or top-dose-only effect, or another doubt; inactive means no such curve, though single readings can be large; an effect the other way counts as inactive or inconclusive.

SMILES | HttQ103 aggreg | ALDH1A1 block | RGS12 GoLoco inh | HTT ATP protect | PNC inhibitor | HPGD block
CCOC(=O)C1CCCNC1=O (configuration not stated) | -23%[9.22 µM] | 1% | 3% | -7%[10 µM] | · | ·
CCOc1ccccc1N1C(=O)CC(Sc2n[nH]c(-c3ccccc3)n2)C1=O (configuration not stated) | 0% | 11µM* | -35% | ? | · | ·
Cc1ccc(Nc2nnns2)cc1 | 7% | 2.5µM* | -10% | -25% | 25 | 22µM*
N#Cc1c(-c2ccc(F)cc2)cc(-c2cccnc2)nc1N | 0% | ? | -7% | 13%[10 µM] | -89* | ?
COc1ccc(CNc2ccnc(-c3cccc(NS(C)(=O)=O)c3)n2)c(OC)c1 | · | 1% | -1% | -52% | · | ·
CCCC(O)(CCN1CCOCC1)c1ccc(Br)cc1 (configuration not stated) | 1% | 5µM* | 6% | -52% | 4 | -8%
NC(=O)c1cc(Cc2ccccc2)sc1NC(=O)c1ccco1 | -11% | 18µM* | -6% | 9%[10 µM] | ? | 28µM*
CC(C)c1ccc(NC(=O)C(c2ccccc2)N(C)C(=O)c2cnccn2)cc1 (configuration not stated) | 5% | 10µM* | 4% | -56% | · | ·
Cc1ccc(S(=O)(=O)N[C@H]2COC(=O)[C@@H](C)COC(=O)[C@H](C)NC(=O)C/C=C\[C@H]2C)cc1 | · | -8%[13.5 µM] | · | 3%[10 µM] | · | ·
O=C(NCc1n[nH]c(=S)n1-c1ccc(F)cc1)c1ccc(S(=O)(=O)N2CCCC2)cc1 | 6% | 16µM* | 3% | 2% | ? | -26%
COc1ccc(-c2nc3cnc(OC)nc3n(CCC#N)c2=O)cc1 | · | -15% | -2% | 5% | · | ·
O=C(Oc1cccc(C(=S)N2CCCCC2)c1)c1ccccc1 | 7% | 2.5µM* | -7% | -5% | · | ·
CCOC(=O)C1=C(C)C(c2cccc(Oc3ccccc3)c2)NC(=S)N1 (configuration not stated) | ? | 0.56µM* | -6% | · | -12 | -10%
CCCC(=O)Nc1sc(Cc2ccccc2)c(C)c1C(N)=O | 8%[9.22 µM] | 1.8µM* | 30% | 6%[10 µM] | · | ·
CN(C)c1ccc(/C=N\Nc2nc(-c3ccccc3)cc(=O)[nH]2)cc1 | -25% | ? | 8% | · | -118* | -9%
CCCCOC(=O)c1[nH]c2c(c1C)C(=O)CC(c1cc(OC)c(OC)c(OC)c1)C2 (configuration not stated) | ? | 5µM* | -3% | 6% | -7 | -4%
Cc1ccc(C)c(SCC(=O)NCc2ccco2)c1 | -8% | ? | 14% | 3% | 74 | 7.9µM*
CCn1c2ccccc2c2cc(/C=N/n3c(-c4cc(C)[nH]n4)n[nH]c3=S)ccc21 | -3%[9.22 µM] | 13µM* | -2% | 9%[10 µM] | · | ·
CCCCN1C(=O)/C(=C/C=C2\N(C)c3ccccc3C2(C)C)SC1=S | 13µM* | ? | -46% | -34% | 17 | -9%
CCOC(=O)c1c(-c2ccc(C)o2)csc1NC(=O)CN1CCCCC1 | 8% | ? | -25% | -8%[10 µM] | · | ·
C=CCn1c(NC(=O)c2ccccc2)c(C#N)c2nc3ccccc3nc21 | · | · | · | -25%[10 µM] | · | ·
N#Cc1cccc(-c2nc(Nc3ccccc3)c3ccccc3n2)c1 | · | ? | 2% | -13% | · | -14%
O=C(Nc1ccc(Cl)cc1C(=O)O)c1ccc2c(c1)C(=O)N(Cc1ccco1)C2=O | 1% | 3.8µM* | -15% | -12%[0.074 µM] | -9 | ?
Cc1o[nH]c(=O)c1CC[C@H](N)C(=O)O | · | 6% | 0% | 1% | · | -7%
CC(C)(C)OC(=O)C1=NOC2(C=CC(=O)C=C2)C1 | · | 12% | 0% | -139% | · | -8%
SMILES | HttQ103 aggreg | ALDH1A1 block | RGS12 GoLoco inh | HTT ATP protect | PNC inhibitor | HPGD block
O=[n+]1c2c(n([O-])c3cc(Br)ccc31)CCCC2 | -8% | -6% | 7% | 8%[10 µM] | -27 | -10%
Clc1ccc(CSCc2ccc(Cl)cc2Cl)c(Cl)c1 | · | -9%[13.5 µM] | -1%[14.2 µM] | 2%[10 µM] | · | -10%
Cc1ccccc1Nc1oc(-c2ccccc2)nc1-c1ccccc1 | · | ? | -4% | ? | · | ?
CCOCCCn1c(=S)[nH]c2cc(C(=O)NCCOC)ccc2c1=O | -10% | ? | 8% | -7% | ? | -25%
CN(c1ccccc1)S(=O)(=O)c1ccc(C(=O)N2CCc3ccccc3C2)cc1 | -26% | ? | 11% | 17% | · | ·
CC12CCC(c3c(C(=O)O)nn(-c4ccccc4)c31)C2(C)C (configuration not stated) | -9% | 9% | -5% | -13% | -127* | -6%
Cc1cc(C)nc(NC(=O)c2c(-c3ccccc3Cl)noc2C)n1 | -24% | 0% | 3% | 8%[1.9 µM] | ? | -10%
Cc1ccc2cc(C)c(Sc3nnnn3-c3ccccc3)nc2c1 | -4% | 5.6µM* | 6% | · | 0 | -12%
CC(C)c1ccc(N(CC(=O)NCc2ccc(F)cc2)C(=O)c2csnn2)cc1 | -1%[9.22 µM] | 5µM* | 11% | 9%[10 µM] | · | ·
CCOC(=O)C1=C(Cn2cnc3ccccc32)NC(=O)NC1c1cc(C)ccc1C (configuration not stated) | -14% | 17% | 2% | -6% | -28 | -1%
O=C(c1cccc(S(=O)(=O)N2CCCCC2)c1)N1CCCCC1 | -16% | -5% | 5% | 10%[10 µM] | ? | -11%
COc1cccc([C@@H]2Oc3ccc(OC)cc3C[C@H]2OC(=O)NS(=O)(=O)c2ccc(C)cc2)c1 | · | 4% | -1% | -15% | · | -20%
O=C(Nc1ccc(Nc2ccc3c(c2)C(=O)c2ccccc2C3=O)c2c1C(=O)c1ccccc1C2=O)c1ccccc1 | · | -5%[13.5 µM] | 45%[14.2 µM] | -4%[10 µM] | · | -13%
Oc1csc(Cc2nc(-c3ccc(Br)cc3)cs2)n1 | 13% | 28µM* | 29% | 7% | · | ·
Cc1ccc(OC(C)c2nnc(N)s2)cc1Cl (configuration not stated) | -24% | -6% | 0% | 14% | -14 | -9%
C=CCN1C(=O)C(Cc2ccc(SC(F)F)cc2)SC1=Nc1ccc(C(=O)O)cc1 (configuration not stated) | 9% | 10µM* | -35% | -36% | · | ·
COC(=O)c1ccc(COC(=O)c2ccc(N(C)C)cc2)cc1 | -9% | 25µM* | 14% | -55% | -13 | ?
COc1ccc(NC(=O)Cn2c(C)cc(=O)c3ccccc32)cc1 | 6% | 4% | 0% | · | 53 | -11%

Compound activity deposited in PubChem BioAssay by National Center for Advancing Translational Sciences (NCATS).
